From the OligoGym collection

What was measured:
Assay in all cases: pooled miR-30 sensor sort-seq; sequence = guide strand
Details in all cases: shRNA
MYRIP = molecular target: MYRIP
MYST1 = molecular target: MYST1
MYST4 = molecular target: MYST4
MYO1F = molecular target: MYO1F
NAT9 = molecular target: NAT9
NBPF1 = molecular target: NBPF1
NAT8L = molecular target: NAT8L
NCAPG2 = molecular target: NCAPG2
NARF = molecular target: NARF
Note: reference of the scale not given here.

ATTGCTAACTCGTACAGCCTGT
sensor-assay potency score (higher = more potent) (MYRIP): -0.149

TACTTGACCATATTGAGGGATT
sensor-assay potency score (higher = more potent) (MYST1): -1.22

TGACACATAACACAGCATCAGC
sensor-assay potency score (higher = more potent) (MYRIP): -1.31

TTGGCTTTTAGCACCATCTGGA
sensor-assay potency score (higher = more potent) (MYST4): 0.342

TACAGCATCCTTCACTGTCTTG
sensor-assay potency score (higher = more potent) (MYST1): -0.889

TTTTGCTTTGAATCACACCAAC
sensor-assay potency score (higher = more potent) (MYRIP): -1.21

TCATTTTGCATGACCACGCGGG
sensor-assay potency score (higher = more potent) (MYO1F): -0.396

TATTTCAGTATCATCATCCTGA
sensor-assay potency score (higher = more potent) (MYST4): 0.932

TATACAATAACTGAAATGCTAA
sensor-assay potency score (higher = more potent) (MYST4): -0.972

TTCTTGACAAAGACCTTGGTGC
sensor-assay potency score (higher = more potent) (MYO1F): 0.169

TTGTCCACATACTTCACCTTGG
sensor-assay potency score (higher = more potent) (MYST1): -0.263

ATCTTCTGCAGGATTGTCGTGG
sensor-assay potency score (higher = more potent) (MYRIP): -0.78

TTACAGACAACAATCGTTGCTT
sensor-assay potency score (higher = more potent) (MYST4): 0.972

AAAGTCGCTTCTGTCGTCCGTG
sensor-assay potency score (higher = more potent) (MYO1F): -0.528

TTTGAGAACTGAGCCATCCTGA
sensor-assay potency score (higher = more potent) (MYST4): 0.202

TTTGATGAGATCATCTTCTGGT
sensor-assay potency score (higher = more potent) (MYST4): 1.05

TTGAGTCTCGGCACAATCCTGA
sensor-assay potency score (higher = more potent) (MYST4): 0.672

TTTTCGATTGTACTTTTGCAGG
sensor-assay potency score (higher = more potent) (MYST4): -1.34

TTATTTTCTGTATAGCTTCAAG
sensor-assay potency score (higher = more potent) (MYST4): -0.855

TGAAGTTTCTGGAACATCCGGA
sensor-assay potency score (higher = more potent) (NAT9): 0.756

TCTTCGTTGATCTTCTTCCCCT
sensor-assay potency score (higher = more potent) (NBPF1): -0.277

TGCCTCGGAAACGTGAGTCCAC
sensor-assay potency score (higher = more potent) (NAT8L): -0.669

TGAGTCCACAGACATCCGCAGC
sensor-assay potency score (higher = more potent) (NAT8L): -1.61

TAAGGCTTCTCTTCCACGTGGC
sensor-assay potency score (higher = more potent) (NAT9): 0.678

TTTATGAGGTCTTCGCACTCTT
sensor-assay potency score (higher = more potent) (NBPF1): 0.0563

TTATGAGGTCTTCGCACTCTTC
sensor-assay potency score (higher = more potent) (NBPF1): -1.54

TCTGATTTCATCCACTCGTGGT
sensor-assay potency score (higher = more potent) (NAT9): -0.312

TATAATAACACATTCCAGTAGG
sensor-assay potency score (higher = more potent) (NCAPG2): -0.388

TTGTCTGCATCTTCCTGCCAGC
sensor-assay potency score (higher = more potent) (NAT9): -1.08

TTCATCCACTCGTGGTACCTGC
sensor-assay potency score (higher = more potent) (NAT9): -1.04

TACACTTGTCTGCATCTTCCTG
sensor-assay potency score (higher = more potent) (NAT9): -0.99

TTGTTCACATGCAGTCTGCTGT
sensor-assay potency score (higher = more potent) (NAT9): -0.324

TTAACAAAATCTGAGCTGCAAG
sensor-assay potency score (higher = more potent) (NAT8L): -1.08

TTGGTCTTCTTCCTCTTCCTGG
sensor-assay potency score (higher = more potent) (NBPF1): -0.175

ATCCTCGTTGAACAGCTCCTTG
sensor-assay potency score (higher = more potent) (NARF): -0.97

ATCCGCAGCAGCTCCACCGTGT
sensor-assay potency score (higher = more potent) (NAT8L): -0.56

AAATCCGCAGCTATCGTCGTAT
sensor-assay potency score (higher = more potent) (NARF): -0.245

TCAAACGCTGCAGCTCCTCTGA
sensor-assay potency score (higher = more potent) (NAT9): -0.784

TTCAATGCTATCCTCTTCCAAA
sensor-assay potency score (higher = more potent) (NCAPG2): -0.814

TTGTGCACCACGGCGAACTCCA
sensor-assay potency score (higher = more potent) (NAT8L): -0.938

TAGCGGTGGTAGCGGACCTGGA
sensor-assay potency score (higher = more potent) (NAT8L): -1.68

TTCGTCTCTGCCTTCTCGCTGG
sensor-assay potency score (higher = more potent) (NBPF1): 0.0322

TTTTCTTCGTTGATCTTCTTCC
sensor-assay potency score (higher = more potent) (NBPF1): -0.0891

TTCGTTGATCTTCTTCCCCTTC
sensor-assay potency score (higher = more potent) (NBPF1): -0.152

TTGGCGATGCCCTTGCCTCGGA
sensor-assay potency score (higher = more potent) (NAT8L): -0.817

TCTTAGGGTACAAACTACCGTT
sensor-assay potency score (higher = more potent) (NAT8L): -0.674

TTGCAAAAACTCTCCAACCAGC
sensor-assay potency score (higher = more potent) (NCAPG2): -0.983

TGAAGGTACACTTGTCTGCATC
sensor-assay potency score (higher = more potent) (NAT9): -1.11

TACAGTCTACAAAACTCCCATC
sensor-assay potency score (higher = more potent) (NAT8L): -1.25

TTGTCCTCCTCGTGGGCCCGTG
sensor-assay potency score (higher = more potent) (NAT8L): -1.12

TTGTTTTCTTACTACATTCCTT
sensor-assay potency score (higher = more potent) (NARF): -0.477

TAAAATGTTCGTCTCTGCCTTC
sensor-assay potency score (higher = more potent) (NBPF1): -0.476

TAGATCTGTGAGGAAGAGGTTC
sensor-assay potency score (higher = more potent) (NAT9): -0.334

TTCTCTGTCCCTTCGCTCGCTT
sensor-assay potency score (higher = more potent) (NAT8L): -0.787

TAACTTATTAGAAAATGTGTTG
sensor-assay potency score (higher = more potent) (NAT8L): -0.872

TTGATTTCTAAAATGTTCGTCT
sensor-assay potency score (higher = more potent) (NBPF1): 0.0571

ACACTTGTCTGCATCTTCCTGC
sensor-assay potency score (higher = more potent) (NAT9): 0.498

TTAGTCTCCAGACTCCTCCTTA
sensor-assay potency score (higher = more potent) (NCAPG2): 0.238

ATCCACTCGTGGTACCTGCTGG
sensor-assay potency score (higher = more potent) (NAT9): -0.384

AACATCTTTACACACAGTCAGG
sensor-assay potency score (higher = more potent) (NCAPG2): -1.69
